Laboratory results: PMC13083723 (Patterns, 2026)
The campaign covered roughly 5,400 compounds. About 190 (3.5%) showed an effect of 50% or more. The full list was thinned out, with strong results kept by preference. Positions of bridges follow the written chain, without caps; N, C: chain ends. Non-standard residues stand in square brackets, D forms with d. Residues, ends and D or L forms follow the SMILES beside them. *: point of attachment. Heptanoyl(5-Me) = CCC(C)CCCC(=O)*; Dab = NCC[C@H](N)C(=O)O

Test system: Vero-E6
Assay: primary screen, phospholipidosis by LipidTOX staining; higher = more effect of the substance
Details: 10 µM
Summary of the method: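 Drug-induced phospholipidosis detected with HCS LipidTOX Red reagent in Vero-E6 cells. Compounds tested at 10 μM, with amiodarone (10 μM) as positive control and DMSO (0.1 v/v %) as vehicle.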

Compound | result_ITMP [%]
CC(C)(C)C(=O)CN1C(=O)[C@H](NC(=O)Nc2cccc(C(=O)O)c2)CN(C2CCCCC2)c2ccccc21 | -0.97
NC1=N[C@H]2[C@H](CCCCC(=O)O)SC[C@H]2N1 | -5.63
CCN(CC)CCO[C@H]1CC[C@@]2(C)C(=CC[C@@H]3[C@@H]2CC[C@]2(C)C(=O)CC[C@@H]32)C1 | 61
COc1ccc2[nH]c3nnc(C)c-3c(NCCOCCO)c2c1 | -1.31
COc1cc(N2CCC(N3CCN(C)CC3)CC2)ccc1Nc1ncnc(Nc2ccccc2S(=O)(=O)C(C)C)n1 | 44.8
Cc1cc(/C=C2\SC(=O)N(c3ccccc3)C2=O)c(C)n1-c1cccnc1 | -6.01
COc1cc2c3cc1Oc1cc(ccc1O)C[C@@H]1c4c(cc(OC)c(O)c4Oc4ccc(cc4)C[C@@H]3N(C)CC2)CC[N+]1(C)C | -3.39
C=C[C@@]1(C)CC(=O)[C@]2(O)[C@@]3(C)[C@@H](O)CCC(C)(C)[C@@H]3[C@H](O)[C@H](OC(C)=O)[C@@]2(C)O1 | -2.23
CC(C)(COP(=O)([O-])OP(=O)([O-])OC[C@H]1O[C@@H](n2cnc3c(N)ncnc32)[C@H](O)[C@@H]1OP(=O)([O-])O)[C@@H](O)C(=O)NCCC(=O)NCCS | -4.31
CC1(C)[C@@H]2CC[C@@]1(C)C(=O)C2 [R4A_0000828_001 / SPE_K15714472] | -1
COc1ccc(OCC2c3cc(OC)c(OC)cc3CCN2C(=O)c2cccc(Cl)c2)cc1 (stereo not drawn) | -4.92
Cc1cc2c(s1)Nc1ccccc1N=C2N1CCN(C)CC1 | -8.9
O=C1NNc2nc(CN3Cc4ccccc4C3)nc3cccc1c23 | 0.43
COc1ccc(CCNCc2ccc(OCc3ccc(Cl)nc3)c(OC)c2)cc1OC | 59.3
CN(C)c1ccc2nc3ccc(N(C)C)cc3[s+]c2c1 | 5.81
NC[C@@](O)(c1ccc(Cl)cc1)c1ccc(-c2cn[nH]c2)cc1 | 63.1
O=S(=O)([O-])CCS | -2.99
Cc1cc(Nc2ccc(NC(=O)c3ccc(Nc4ccnc5ccccc45)cc3)cc2)nc(N)n1 | 13.5
CCN(CC)CCCCNc1ncc2cc(-c3c(Cl)cccc3Cl)c(NC(=O)NC(C)(C)C)nc2n1 | 69.2
OCCOCCN1CCN(C2=Nc3ccccc3Sc3ccccc32)CC1 | 22.1
CCn1c2ccccc2c2cc(CNCc3ccccc3OC)ccc21 | 56.5
CCN(CC)CCOc1ccc(Cc2ccccc2)cc1 | 30.2
CCCC[C@@H](NC(=O)[C@@H](Cc1cn(C(=O)OC)c2ccccc12)NC(=O)[C@H](CC(C)(C)C)NC(=O)N1[C@H](C)CCC[C@@H]1C)C(=O)[O-] | -3.76
CC(C)NCC(O)COc1ccc(CC(N)=O)cc1 (stereo not drawn) [R4A_0002533_001 / SPE_K44993696] | -2.42
c1cnc2c([O][Ga]([O]c3cccc4cccnc34)[O]c3cccc4cccnc34)cccc2c1 | 5.3
C=C1/C(=C\C=C2/CCC[C@]3(C)[C@@H]([C@H](C)CCCC(C)(C)O)CC[C@@H]23)C[C@@H](O)C[C@@H]1O | -1.95

Compound | result_ITMP [%]
C[C@]12CCC(=O)C=C1CC[C@@H]1[C@@H]2C(=O)C[C@]2(C)C(=O)CC[C@@H]12 | -0.84
O=C(CCCN1CCC(O)(c2ccc(Br)cc2)CC1)c1ccc(F)cc1 | 14.8
c1ccc(Cn2c(-c3ccc(OC[C@H](C4CCNCC4)n4c(-c5ccccc5)nc5ccccc54)cc3)nc3ccccc32)cc1 | 13.3
C[C@@H](Oc1cc(-n2cnc3ccc(CN4CCN(C)CC4)cc32)sc1C(N)=O)c1ccccc1C(F)(F)F | 75.1
C[N+](C)(C)CCOP(=O)([O-])OP(=O)([O-])OC[C@H]1O[C@@H](n2ccc(N)nc2=O)[C@H](O)[C@@H]1O | 10.2
NCCCC(O)(P(=O)([O-])O)P(=O)(O)O | 0.52
CN(C)CC/C=C1\c2ccccc2Sc2ccc(Cl)cc21 | 51.1
C#C[C@]1(O)CC[C@H]2[C@@H]3CCC4=CC(=O)CC[C@@H]4C3CC[C@@]21CC (stereo partly drawn) | -2.07
C[C@@H]1CC[C@@]2(OC1)O[C@H]1C[C@H]3[C@@H]4CC=C5C[C@@H](O[C@@H]6O[C@H](CO)[C@@H](O[C@@H]7O[C@@H](C)[C@H](O)[C@@H](O)[C@H]7O)[C@H](O)[C@H]6O[C@@H]6O[C@@H](C)[C@H](O)[C@@H](O)[C@H]6O)CC[C@]5(C)[C@H]4CC[C@]3(C)[C@H]1[C@@H]2C | 18.9
COCc1nc2c(=O)n(C)c(=O)n(CC(C)C)c2[nH]1 | -0.95
COC1C(OC(=O)NC(=O)CCl)CCC2(CO2)C1C1(C)OC1CC=C(C)C (stereo not drawn) | 11.3
CN(C(=O)Cc1ccc(Cl)c(Cl)c1)[C@H](CN1CCCC1)c1ccccc1 | 53.5
CN1CCC(=C2c3ccccc3CC(=O)c3sccc32)CC1 | 29
C[C@@]12C(=O)OC(=O)[C@]1(C)[C@H]1CC[C@@H]2O1 | 7.41
CN(C)CC[C@@H](c1ccc(Cl)cc1)c1ccccn1 [R4A_0004036_001 / SPE_K39462424] | 22.6
CCN1CCN(Cc2ccc(C(=O)Nc3ccc(C)c(Oc4ccc5c(c4)CC(=O)N5)c3)cc2C(F)(F)F)CC1 | 99.1
CCOc1nc2cccc(C(=O)O)c2n1Cc1ccc(-c2ccccc2-c2nc(=O)o[nH]2)cc1 | -0.57
CC(COc1ccccc1)N(CCCl)Cc1ccccc1 (stereo not drawn) | 0.48
C=CC(=O)Nc1cccc(Oc2nc(Nc3ccc(N4CCN(C)CC4)cc3)nc3ccsc23)c1 | 37.8
COc1ccc(CCN)cc1OC | -4.61
COc1cc2ncnc(Nc3ccc(F)c(Cl)c3)c2cc1OCCCN1CCOCC1 | -1.05
CC(O)(P(=O)([O-])O)P(=O)([O-])O | -0.98
CN1CCC(OC(c2ccccc2)c2ccccc2)CC1 | 26.1
CC/C(=C(\c1ccc(OCCN(C)C)cc1)c1cccc(O)c1)c1ccccc1 | 77.7
CC1(C)S[C@@H]2[C@H](NC(=O)C(C(=O)[O-])c3ccsc3)C(=O)N2[C@H]1C(=O)[O-] (stereo partly drawn) | -2.7
COc1ccc2cc(-c3[nH]c(-c4ccc(S(C)=O)cc4)nc3-c3ccncc3)ccc2c1 (stereo not drawn) | -3.68

Compound | result_ITMP [%]
Cc1c(-c2ccc(O)cc2)n(Cc2ccc(OCCN3CCCCCC3)cc2)c2ccc(O)cc12 | 57.2
COc1c(C)c(C(=O)c2ccc(N)c(C(=O)[O-])c2)n2ccccc12 | -3.94
[Cl][Ru]([Cl])([Cl])[Cl].c1ccc2[nH]ncc2c1.c1ccc2[nH]ncc2c1 | -2.33
COc1cc(C)c2c(Oc3cccc(C(F)(F)F)c3)c(OC)cc(NC(C)CCCN)c2n1 (stereo not drawn) | 51.6
COc1ccc(CNCc2cccc3ccccc23)cc1 | 11.4
CCCCCCCCC(=O)N[C@H](CN1CCCC1)[C@H](O)c1ccc2c(c1)OCCO2 | 63.4
CC(=O)O[C@H]1CC[C@@]2(C)C(=CC[C@@H]3[C@@H]2CC[C@]2(C)C(c4cccnc4)=CC[C@@H]32)C1 | 2.09
CCN(CCCc1ccccc1)CCCc1ccccc1 | 58.9
CSCCC(N)C(=O)O (stereo not drawn) | -3.06
OC[C@H]1O[C@@H]2O[C@H]3[C@H](O)[C@@H](O)[C@@H](O[C@H]4[C@H](O)[C@@H](O)[C@@H](O[C@H]5[C@H](O)[C@@H](O)[C@@H](O[C@H]6[C@H](O)[C@@H](O)[C@@H](O[C@H]7[C@H](O)[C@@H](O)[C@@H](O[C@H]8[C@H](O)[C@@H](O)[C@@H](O[C@H]1[C@H](O)[C@H]2O)O[C@@H]8CO)O[C@@H]7CO)O[C@@H]6CO)O[C@@H]5CO)O[C@@H]4CO)O[C@@H]3CO | -4.2
O=C([O-])CN(CCN(CC(=O)[O-])CC(=O)O)CCN(CC(=O)[O-])CC(=O)O | 0.03
CC/C(=C(\c1ccccc1)c1ccc(OCCN(C)C)cc1)c1ccccc1 | 49.4
CCOc1cc2ncc(C#N)c(Nc3ccc(OCc4cccc(F)c4)c(Cl)c3)c2cc1NC(=O)/C=C/CN(C)C | -0.47
COc1cccc(CN2C[Si](C)(C)O[Si](C)(C)C2)c1 | -1.81
O=C(N[C@H]1CN2CCC1CC2)c1ccc(Cl)cc1 | -0.98
COc1cc(NC(C)CCCN)c2ncccc2c1 (stereo not drawn) | 1.37
CN1CCN(c2ccc(OC(F)(F)F)c(Nc3ncc4c(n3)-c3c(c(C(N)=O)nn3CCO)CC4)c2)CC1 | -0.49
C[C@]12CC[C@H](O)CC1=CCC1C2CC[C@]2(C)C(=O)CC[C@@H]12 (stereo partly drawn) | 13.7
CCC(=O)Nc1cccc(Oc2nc(Nc3ccc(N4CCN(C)CC4)cc3OC)ncc2Cl)c1 | -5.58
CCC(=O)O[C@H]1CCC2C3CCC4=CC(=O)CC[C@]4(C)C3CC[C@@]21C (stereo partly drawn) | 5.62
CCC(C)CCCC(=O)N[C@@H](CCN)C(=O)N[C@H](C(=O)N[C@@H](CCN)C(=O)N[C@H]1CCNC(=O)[C@H]([C@@H](C)O)NC(=O)[C@H](CCN)NC(=O)[C@H](CCN)NC(=O)[C@H](CC(C)C)NC(=O)[C@@H](CC(C)C)NC(=O)[C@H](CCN)NC1=O)[C@@H](C)O (stereo partly drawn) [R4A_0005175_001 / SPE_A18924964] ({Heptanoyl(5-Me)}-[Dab]T[Dab][Dab][Dab][dL]L[Dab][Dab]T; lactam 4-C) | -1.3
CC(C)(C)[C@]1(O)C[C@@H]2OC(=O)C[C@@]23C(=O)O[C@@H]2OC(=O)[C@H](O)C213 (stereo partly drawn) | -3.55
C[C@@H]1CN(CC(=O)Nc2ccc3c(c2)Cc2cccc(-c4cc(=O)cc(N5CCOCC5)o4)c2S3)C[C@H](C)O1 | 4.24
Cc1cccc(-c2nc(C(C)(C)C)[nH]c2-c2ccc3nccnc3c2)n1 | -5.96
Nc1nc(S)c2nc[nH]c2n1 | 26.6
Cc1ccc(S(=O)(=O)[N-]Cl)cc1 | -2.26
